{"source": "the supplement of paper PMC9262897", "about": "“Low-cost anti-mycobacterial drug discovery using engineered E. coli” (Nature Communications, 2022)", "note": "Where a name gives a salt, the structure may show the parent alone. ± gives the standard deviation of the averaged measurements."}
{"test_system": "E. coli TESEC Mtb Alr", "experiment": "growth (OD600 after 10 h); higher = more growth (less inhibition)", "conditions": "arabinose 1000 nM; compound 0.1 mM; raw OD600 reference: median of DMSO wells 0.294, cell-free background 0.041", "experimental": "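TESEC Mtb Alr E. coli, or the Alr+ wild-type control, in 384-well plates with Prestwick library compounds at 0.1 mM and 1% DMSO, across arabinose induction levels of 1E3 to 1E7 nM. Growth is read as OD600 after 10 h at 37 °C in triplicate biological replicates.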"}
{"molecule": "CN1CCc2cccc3c2[C@H]1Cc1ccc(O)c(O)c1-3", "note": "[R(-) Apomorphine hydrochloride hemihydrate]", "growth": "0.292 ± 0.0093"}
{"molecule": "CN1CCCN(C(c2ccccc2)c2ccc(Cl)cc2)CC1", "note": "(centres undefined) [Homochlorcyclizine dihydrochloride]", "growth": "0.137 ± 0.082"}
{"molecule": "Cc1ncc(CO)c(CO)c1O", "note": "[Pyridoxine hydrochloride]", "growth": "0.302 ± 0.013"}
{"molecule": "O=C(NCC(O)CO)c1c(I)c(C(=O)NCC(O)CO)c(I)c(N(CCO)C(=O)CO)c1I", "note": "(centres undefined) [Ioversol]", "growth": "0.308 ± 0.017"}
{"molecule": "C[C@@H]1[C@H](O)[C@@H](C)/C=C/C=C/C=C/C=C/C=C/C=C/C=C/[C@H](O[C@@H]2O[C@H](C)[C@@H](O)[C@H](N)[C@@H]2O)C[C@@H]2O[C@](O)(C[C@@H](O)C[C@@H](O)[C@H](O)CC[C@@H](O)C[C@@H](O)CC(=O)O[C@H]1C)C[C@H](O)[C@H]2C(=O)O", "note": "[Amphotericin B]", "growth": "0.33 ± 0.0067"}
{"molecule": "C=Cc1c(C)c2cc3nc(cc4[nH]c(cc5nc(cc1[nH]2)C(C)=C5CCC(=O)O)c(CCC(=O)OC)c4C)[C@@]1(C)C3=CC=C(C(=O)OC)C1C(=O)OC.C=Cc1c(C)c2cc3nc(cc4[nH]c(cc5nc(cc1[nH]2)C(C)=C5CCC(=O)OC)c(CCC(=O)O)c4C)[C@@]1(C)C3=CC=C(C(=O)OC)C1C(=O)OC", "note": "(some centres undefined) [Verteporfin]", "growth": "0.356 ± 0.011"}
{"molecule": "CC(C)C[C@H](NC(=O)[C@@H](O)[C@H](N)Cc1ccccc1)C(=O)O", "note": "[Ubenimex]", "growth": "0.28 ± 0.0072"}
{"molecule": "CC(COc1ccccc1)N(CCCl)Cc1ccccc1", "note": "(centres undefined) [Phenoxybenzamine hydrochloride]", "growth": "0.149 ± 0.01"}
{"molecule": "CN(C)CCCOc1nn(Cc2ccccc2)c2ccccc12", "note": "[Benzydamine hydrochloride]", "growth": "0.224 ± 0.012"}
{"molecule": "CC1CS(=O)(=O)CCN1/N=C/c1ccc([N+](=O)[O-])o1", "note": "(centres undefined) [Nifurtimox]", "growth": "0.0539 ± 0.0037"}
{"molecule": "NCC[C@H](O)C(=O)N[C@@H]1C[C@H](N)[C@@H](O[C@H]2O[C@H](CN)[C@@H](O)[C@H](O)[C@H]2O)[C@H](O)[C@H]1O[C@H]1O[C@H](CO)[C@@H](O)[C@H](N)[C@H]1O", "note": "[Amikacin hydrate]", "growth": "0.0418 ± 0.00079"}
{"molecule": "Cc1cn([C@H]2C[C@H](N=[N+]=[N-])[C@@H](CO)O2)c(=O)[nH]c1=O", "note": "[Zidovudine, AZT]", "growth": "0.0804 ± 0.011"}
{"molecule": "NC1CCN(c2nc3c(cc2F)c(=O)c(C(=O)O)cn3-c2ccc(F)cc2F)C1", "note": "(centres undefined) [Tosufloxacin hydrochloride]", "growth": "0.048 ± 0.0026"}
{"molecule": "CC[C@H](C)C(=O)O[C@H]1C[C@H](O)C=C2C=C[C@H](C)[C@H](CC[C@@H](O)C[C@@H](O)CC(=O)O)[C@H]21", "note": "[Pravastatin]", "growth": "0.309 ± 0.0081"}
{"molecule": "CC(NCCC(c1ccccc1)c1ccccc1)c1ccccc1", "note": "(centres undefined) [Fendiline hydrochloride]", "growth": "0.0413 ± 0.0034"}
{"molecule": "CCN1CCCC(OC(=O)C(c2ccccc2)c2ccccc2)C1", "note": "(centres undefined) [Piperidolate hydrochloride]", "growth": "0.264 ± 0.0065"}
{"molecule": "COc1ccc(C(=O)NCc2ccc(OCCN(C)C)cc2)cc1OC", "note": "[Itopride]", "growth": "0.298 ± 0.0084"}
{"molecule": "CCCCOc1ccc(C(=O)CCN2CCCCC2)cc1", "note": "[Dyclonine hydrochloride]", "growth": "0.278 ± 0.0053"}
{"molecule": "CC(C)C(=O)c1c(C(C)C)nn2ccccc12", "note": "[Ibudilast]", "growth": "0.221 ± 0.0062"}
{"molecule": "CC(O)(P(=O)(O)O)P(=O)(O)O", "note": "[Etidronic acid, disodium salt]", "growth": "0.331 ± 0.0087"}
{"molecule": "Nc1ccc(O)c(C(=O)O)c1", "note": "[Mesalamine]", "growth": "0.287 ± 0.014"}
{"molecule": "CC=CC1=C(C(=O)O)N2C(=O)[C@@H](NC(=O)[C@H](N)c3ccc(O)cc3)[C@H]2SC1", "note": "[Cefprozil]", "growth": "0.303 ± 0.0056"}
{"molecule": "O=C(OCC(O)CO)c1ccccc1Nc1ccnc2cc(Cl)ccc12", "note": "(centres undefined) [Glafenine hydrochloride]", "growth": "0.146 ± 0.006"}
{"molecule": "CC1Cc2ccccc2N1NC(=O)c1ccc(Cl)c(S(N)(=O)=O)c1", "note": "(centres undefined) [Indapamide]", "growth": "0.278 ± 0.01"}
{"molecule": "CN(C)CCN1C(=O)c2ccccc2N(C)c2ccccc21", "note": "[Dibenzepine hydrochloride]", "growth": "0.312 ± 0.018"}
{"molecule": "CO[C@@]1(NC(=O)Cc2cccs2)C(=O)N2C(C(=O)O)=C(COC(N)=O)CS[C@@H]21", "note": "[Cefoxitin sodium salt]", "growth": "0.0385 ± 0.0017"}
{"molecule": "CCC1(c2ccccc2)NC(=O)N(C)C1=O", "note": "(centres undefined) [Mephenytoin]", "growth": "0.299 ± 0.0081"}
{"molecule": "CCN(CC)CC#CCOC(=O)C(O)(c1ccccc1)C1CCCCC1", "note": "(centres undefined) [Oxybutynin chloride]", "growth": "0.13 ± 0.067"}
{"molecule": "COC(=O)[C@H](c1ccccc1Cl)N1CCc2sccc2C1", "note": "[Clopidogrel]", "growth": "0.0873 ± 0.0047"}
{"molecule": "CN(C)CCOc1ccc(/C(=C(/CCCl)c2ccccc2)c2ccccc2)cc1", "note": "[Toremifene]", "growth": "0.04087 ± 0.0004"}
{"molecule": "O=C1c2ccccc2S(=O)(=O)N1CCCCN1CCN(c2ncccn2)CC1", "note": "[Ipsapirone]", "growth": "0.256 ± 0.015"}
{"molecule": "COc1ccc(-c2cc(=S)ss2)cc1", "note": "[Anethole-trithione]", "growth": "0.232 ± 0.008"}
{"molecule": "CCCc1nc2c(C)cc(-c3nc4ccccc4n3C)cc2n1Cc1ccc(-c2ccccc2C(=O)O)cc1", "note": "[Telmisartan]", "growth": "0.271 ± 0.02"}
{"molecule": "CSc1ccc2c(c1)N(CCC1CCCCN1C)c1ccccc1S2", "note": "(centres undefined) [Thioridazine hydrochloride]", "growth": "0.0427 ± 0.0046"}
{"molecule": "CCOC(=O)c1ccc(N)cc1", "note": "[Benzocaine]", "growth": "0.324 ± 0.02"}
{"molecule": "Cc1cc2c(cc1S(N)(=O)=O)S(=O)(=O)CCC2", "note": "[Meticrane]", "growth": "0.292 ± 0.011"}
{"molecule": "CC(C)COCC(CN(Cc1ccccc1)c1ccccc1)N1CCCC1", "note": "(centres undefined) [Bepridil hydrochloride]", "growth": "0.03953 ± 0.00038"}
{"molecule": "NC[C@H]1O[C@H](O[C@H]2[C@H](O[C@@H]3O[C@H](CO)[C@@H](O)[C@H]3O)[C@@H](O)[C@H](N)C[C@@H]2N)[C@H](N)[C@@H](O)[C@@H]1O", "note": "[Ribostamycin sulfate salt]", "growth": "0.286 ± 0.0099"}
{"molecule": "N=C(N)NS(=O)(=O)c1ccc(N)cc1", "note": "[Sulfaguanidine]", "growth": "0.292 ± 0.029"}
